# Hits are enriched below; roughly 0.45% of the tested compounds scored in any of these assays.
# EPAC1 agonist: activates human EPAC1 exchange factor | O95398 | EPAC1 agonist qHTS, biochemical assay; response scale: 100% = response to 6.5 mM cAMP | Potency, µM (top dose mostly 154 µM), inactives show at the top dose activation, usual class: activators | actives 0.073% (n = 360,000); further: nearly all actives have a fitted effect of over 60% in size
#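 Read-out is the fluorescence drop as BODIPY-GDP leaves Rap1B (480 nm excitation, 540 nm emission), recorded every 5 minutes over 30 minutes. Reactions held 100 nM EPAC1, 250 nM Rap1B–BODIPY-GDP and 50 uM GDP, with 6.5 mM cAMP setting full activation.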
# USP2a block: USP2a (human) protease inhibition | O75604 | USP2 core, Ub-CHOP2 coupled fluorogenic reporter, 485/531 | Potency, µM (top dose mostly 38.3 µM), without a hit: top-dose activity change, negative = inhibition, hits mostly inhibitors | actives 0.01% (n = 330,000) | AID 463254;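 further: plate controls were DMSO wells for no effect and full inhibition by NEM control for full effect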
# Target sequence (O75604 whole entry, looked up): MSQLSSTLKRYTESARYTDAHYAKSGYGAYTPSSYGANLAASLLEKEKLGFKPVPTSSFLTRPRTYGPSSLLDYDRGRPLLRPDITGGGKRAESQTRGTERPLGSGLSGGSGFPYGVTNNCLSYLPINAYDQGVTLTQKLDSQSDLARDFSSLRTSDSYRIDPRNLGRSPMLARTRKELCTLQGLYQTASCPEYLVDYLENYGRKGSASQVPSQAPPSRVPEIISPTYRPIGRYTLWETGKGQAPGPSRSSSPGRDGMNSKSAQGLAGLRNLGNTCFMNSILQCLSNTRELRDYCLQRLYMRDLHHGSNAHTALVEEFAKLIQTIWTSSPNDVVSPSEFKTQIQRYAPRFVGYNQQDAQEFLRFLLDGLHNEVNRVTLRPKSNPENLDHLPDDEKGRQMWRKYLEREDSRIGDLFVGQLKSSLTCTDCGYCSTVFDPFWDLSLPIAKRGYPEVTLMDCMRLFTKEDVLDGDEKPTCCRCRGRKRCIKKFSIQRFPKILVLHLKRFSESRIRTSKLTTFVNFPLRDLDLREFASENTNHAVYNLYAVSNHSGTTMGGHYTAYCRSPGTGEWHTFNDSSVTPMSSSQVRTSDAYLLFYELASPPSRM
#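 Cell-free coupled assay: 10nM USP2 core preincubated 30min RT with compound in Tris-HCl pH 8.0/CaCl2/CHAPS buffer, then 25nM Ub-CHOP2 and 25nM reporter substrate; fluorescence (Ex 485/Em 531) read after 60min RT, normalized to NEM inhibition, concentration-response curves fitted.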
# USP1 inh: blocks the human USP1/UAF1 deubiquitinase complex | Potency, µM (series often up to 57.1 µM), without a hit: at the top dose activity change, negative = inhibition, most hits filed as inhibitors | O94782 | recombinant USP1/UAF1, Ub-Rhodamine cleavage fluorescence | actives 0.23% (n = 390,000); further: on the % scale 0 is the no-effect control and ±100 the full control effect; nearly all actives have a fitted effect of over 60% in size
#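 Step one: compound is pinned into 1nM USP1/UAF1 in HEPES pH 7.8 buffer with TCEP. Step two: 15 min room-temperature incubation. Step three: Ub-Rho (150nM final) starts cleavage, tracked by fluorescence over six one-minute reads.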
# EPAC2 agonist: EPAC2 (human) agonism | Q8WZA2 | EPAC2 activation, biochemical qHTS; response scale: 100% = 6.5 mM cAMP response | Potency, µM (titrated, usually from 154 µM), without a hit: top-dose activation, hits mostly activators | actives 0.079% (n = 360,000) | AID 720711; further: nearly all actives have a fitted effect of over 50% in size
#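 EPAC2 (100 nM) mixed with Rap1B loaded with BODIPY-GDP (250 nM) plus 50 uM unlabeled GDP; compounds pinned in, 5 min RT, then read every 5 min for 30 min (ex 480, em 540 nm). Normalized to cAMP control.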
# EPAC2 antag: EPAC2 (human) antagonism. AID 720708. EPAC2 GEF exchange of Rap1B-BODIPY-GDP, fluorescence. actives 0.18% (n = 360,000). Q8WZA2. Potency, µM (top dose mostly 114 µM), inactives show top-dose activity, negative = inhibition, usual class: inhibitors; further: on the % scale 0 is the no-effect control and ±100 the full control effect; nearly all actives have a fitted effect of over 45% in size
# EPAC1 antag: EPAC1 (human) antagonism; EPAC1 GEF assay, Rap1b-BODIPY-GDP exchange fluorescence; Potency, µM (series often up to 115 µM), without a hit: top-dose activity change, negative = inhibition, most hits filed as inhibitors; actives 0.14% (n = 360,000); AID 720709;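 further: plate controls were vehicle for no effect and positive control for full effect; nearly all actives have a fitted effect of over 50% in size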
# The depositor's hits bear a star; i = inactive; ? = inconclusive; nt = not tested or not shown; [ ] = remark or other dose. The call rests on the fitted dose curve; in most records, active means well fitted curve in the direction sought with a large enough effect; inconclusive means small, poorly fitted or top-dose-only effect, or another doubt; inactive means no such curve, though single readings can be large; an effect the other way counts as inactive or inconclusive. Potency means the concentration at half of the fitted maximal effect.
SMILES,EPAC1 agonist,USP2a block,USP1 inh,EPAC2 agonist,EPAC2 antag,EPAC1 antag
Brc1cccc(-c2nc3ccc(Br)cn3c2Cc2ccccc2)c1,-5.9%,nt,nt,11.9%,-9.8%,-5.0%
COc1cc(Br)cc(C(=O)N2CCc3ccccc32)c1OC,6.1%,nt,-22.7%,11.2%,35.5µM*,3.5%
CC(C)CC(=O)Nc1nc2c(s1)CC(C(C)(C)C)CC2 (stereo not drawn),nt,nt,-15.6%,nt,nt,nt
CN(C)c1ccc(C=c2c3ccccc3n3c2c2ccccc2[n+]3C)cc1,15.1%,nt,?,?,44.7µM*,50.1µM*
Cc1cc(Br)ccc1NC(=O)CSc1c2c(nc3ccccc13)CCC2,nt,nt,-5.3%,nt,nt,nt
COC(=O)C1(Cc2ccccc2)NC(c2ccc(F)cc2)C2C(=O)N(C)C(=O)C21 (stereo not drawn),-7.7%,1.6%,-13.5%,7.94µM*,-2.3%,11.3%
Cc1ccc(NC(=O)CN2C(=O)S/C(=C/c3ccc(O)c([N+](=O)[O-])c3)C2=O)cc1C,0.7%,0.5%,-12.1%,-12.2%,?,44.7µM*
O=C(NCCN1CCC(n2c(=O)[nH]c3ccccc32)CC1)c1ccc(F)cc1Cl,2.2%,nt,nt,7.5%,3.5%,10.0%
O=C(N/N=C/c1c(O)n(-c2ccccc2Cl)c(=O)c2ccccc12)c1cccnc1,-12.1%,7.8%,?,-1.3%,-21.9%,?
CC1CCN(c2ccc3c(c2)S(=O)(=O)c2cccc(C(=O)NCc4ccc(F)cc4)c2C3=O)CC1,-147.5%,1.9%,?,-102.6%,381.4%,80.0%
N#C/C(=C\c1ccc(-c2ccc(Cl)c(C(=O)O)c2)o1)c1nc2ccccc2[nH]1,nt,12.8%,31.6µM*,nt,nt,nt
Oc1c(Br)cc(/C=N/Nc2ccc(Cl)nn2)cc1Br,-4.4%,5.4%,-25.7%,-1.5%,-7.1%,25.1µM*
CCC(Oc1ccccc1)C(=O)Nc1ccccc1N1CCCCC1 (stereo not drawn),-2.5%,-1.2%,-25.7%,7.0%,12.6µM*,3.4%
Cc1cc(O)c(C(C)C)cc1N=Cc1ccc(N(C)C)cc1,1.1%,nt,31.6µM*,-2.6%,5.9%,11.0%
CC(=O)c1cccc(-c2cnc3c(NC=O)cc(-c4ccc(F)cc4)cn23)c1,-2.5%,nt,nt,8.4%,20.5%,-8.5%
CCn1c(=O)c(C(=O)Nc2ccccc2C)c(O)c2ccccc21,2.9%,1.2%,-14.4%,10.1%,2.2%,-5.7%
C=CCN(c1ccccc1)S(=O)(=O)c1cccc(C(=O)Nc2ccc(N3CCOCC3)cc2)c1,9.0%,1.1%,-16.9%,9.3%,4.0%,-9.4%
COc1ccc(/C=N/NC(=O)c2[nH]c3ccc(Cl)cc3c2-c2ccccc2)c(C(=O)O)c1OC,-4.4%,2.7%,-9.6%,-1.5%,3.1%,-15.9%
COCCN1C=C2C(=O)C(C)(OC(=O)CCC(=O)OC)C(=O)C(Br)=C2C=C1c1ccc(OC)cc1 (stereo not drawn),5.7%,nt,25.1µM*,12.2%,22.5%,-17.5%
COC(=O)c1ccccc1NC(=O)Cn1c(=O)n(CCCC(=O)NCCc2ccc(OC)c(OC)c2)c(=O)c2ccccc21,nt,nt,-2.1%,nt,nt,nt
O=C(O)CN1C(=O)/C(=C\c2cc(Br)ccc2OCc2ccc(Cl)cc2)SC1=S,-2.0%,-9.3%,?,-1.6%,50.1µM*,?
COC(=O)CCC(=O)OC1(C)C(=O)C2=CN(c3ccc(OC)cc3)C(c3ccc(OC)cc3)=CC2=C(Br)C1=O (stereo not drawn),8.0%,nt,?,3.0%,-11.7%,4.5%
N#CC1=C2SCN(Cc3ccccc3)CN2C(=O)CC1c1ccc2c(c1)OCO2 (stereo not drawn),0.6%,-0.1%,-14.9%,-4.5%,3.0%,1.0%
COc1ccc(S(=O)(=O)/N=C2\C=C(Nc3ccc(O)cc3)C(=O)c3ccccc32)cc1,13.1%,-4.4%,7.08µM*,20.1%,-20.5%,?
O=C(O)c1cc(O)c2c(c1)[C@@H]([C@H]1c3cc(C(=O)O)cc(O)c3C(=O)c3c(O[C@@H]4O[C@H](CO)[C@@H](O)[C@H](O)[C@H]4O)cccc31)c1cccc(O[C@@H]3O[C@H](CO)[C@@H](O)[C@H](O)[C@H]3O)c1C2=O,-6.9%,2µM*,?,-4.0%,?,35.5µM*
CCOC(=O)c1cc2c(=Cc3ccc(N(C)C)cc3)c3ccccc3n2[n+]1C,18.2%,nt,15.8µM*,15.3%,-4.2%,-11.5%

# Source: PubChem BioAssay (National Center for Advancing Translational Sciences (NCATS))
